In the library only some 3.1% were active in any assay of this set; here they are far more common.
CSC inhib: cancer stem cell inhibition | cancer stem cell-like cells viability, luminescence | inhibition, % at 7.5 µM | 300,000 tested, 1.1% active | AID 2717; in the data active means inhibition above about 75%; tested in HMLE shEcad cells
PP5 primary: blocks human protein phosphatase 5 activity | P53041 | purified PP5c, OMFP substrate fluorescence | inhibition, % at 6.7 µM | 320,000 tested, 0.18% active;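 active means inhibition above the campaign's mean inhibition across all tested compounds plus 3 SD, cut at about 9.5% in these data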;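 further: 0% = DMSO only and 100% = 100 µM cantharidin control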
Target sequence (P53041 whole entry, looked up): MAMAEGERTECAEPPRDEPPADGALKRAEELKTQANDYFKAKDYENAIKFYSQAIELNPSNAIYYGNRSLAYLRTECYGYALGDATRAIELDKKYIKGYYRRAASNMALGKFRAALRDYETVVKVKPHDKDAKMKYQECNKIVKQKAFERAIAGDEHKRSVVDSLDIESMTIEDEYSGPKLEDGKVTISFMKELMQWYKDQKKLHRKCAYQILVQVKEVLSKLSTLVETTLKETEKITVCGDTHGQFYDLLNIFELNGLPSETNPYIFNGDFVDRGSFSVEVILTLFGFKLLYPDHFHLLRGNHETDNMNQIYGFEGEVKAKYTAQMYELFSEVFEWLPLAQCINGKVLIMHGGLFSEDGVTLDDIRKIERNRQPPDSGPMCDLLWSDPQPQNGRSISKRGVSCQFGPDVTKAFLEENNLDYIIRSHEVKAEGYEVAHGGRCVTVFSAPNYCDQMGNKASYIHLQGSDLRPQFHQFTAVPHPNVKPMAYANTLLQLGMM
PP1 counter: counter-screen for PP5 inhibitors: inhibitors of human PP1-alpha; P62136; purified PP1alpha, OMFP fluorescence; inhibition, % at 6.7 µM; 320,000 tested, 0.9% active;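 active means inhibition above the mean inhibition of all tested compounds plus 3 SD, computed separately for each screening campaign, cut at about 15% in these data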
Beta apoptosis: beta cell apoptosis inhibition. INS-1E cytokine-induced death, ATP luminescence, 48 h; percent of positive-control rescue, neutral wells zero. protection from apoptosis, % (no concentration beside the values). 300,000 tested, 0.8% active;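 active means Every replicate reaches about 75%, or at least half do and their mean reaches it too, limit read from the data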;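 further: 0% = cytokine-treated negative control wells and 100% = positive control rescue; higher means more ATP so stronger rescue from cytokine killing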
SKKanGAS inh: SKKanGAS growth inhibition. S. pyogenes SKKanGAS, kanamycin growth, BacTiter-Glo, 6 h. inhibition, % at 7.5 µM. 300,000 tested, 1.3% active. AID 1662;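 active means mean replicate score, as percent of positive control median, at least 50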;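 further: strain carries kanamycin resistance gene driven by streptokinase promoter and grows in 40 µg/ml kanamycin; loss of luminescence reflects streptokinase promoter inhibition or plain growth inhibition; 0% = median of DMSO wells and 100% = positive control at its reference dose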
Active calls of the source: *; ? = inconclusive; . = no result given; + = active, no number.

SMILES	CSC inhib	PP5 primary	PP1 counter	Beta apoptosis	SKKanGAS inh
C/C(=N\NC(=O)c1cccc(O)c1)c1ccc(NC(=O)Cc2ccccc2)cc1	2	4	-7	-4	-1
Cc1c(NC(=O)/C(C#N)=C/C2CC=CCC2)c(=O)n(-c2ccccc2)n1C (stereo not given)	7	1	0	-4	5
COCCNC(=S)Nc1ccccc1Cc1ccccc1	-16	2	1	-4	10
O=C(N/N=C/c1cn(-c2cccs2)nc1-c1ccccc1)c1ccccc1Br	83*	7	4	7	14
c1ccc(Nc2nc(NCC3CCCO3)c3ccccc3n2)cc1 (stereo not given)	10	2	0	31	-6
CC(C)C[C@H](NC(=O)c1[nH]cnc1C(=O)N[C@@H](Cc1ccccc1)C(=O)OC(C)(C)C)C(=O)OC(C)(C)C	0	7	5	26	83*
CC/C(=N\NC(=S)Nc1cc(C)ccc1C)c1ccc(OC(F)F)cc1	26	7	-1	2	69*
C/C(=N\Nc1cc(C)nc(-c2ccccc2O)n1)c1ccccc1O	80*	0	-2	-2	74*
COc1cc(/C=C2\CC/C(=C\c3cc(OC)c(OC)c(OC)c3)C2=O)cc(OC)c1OC	4	4	-1	8	21
CCOC(=O)Nc1sc(C)nc1-c1ccccc1	8	2	-3	-14	-8
CN(CCC#N)C(=O)COC(=O)c1ccccc1OCc1ccccc1Cl	8	4	-5	.	1
COc1cccc(S(=O)(=O)NCc2ccc(C(=O)Nc3cccc(Cl)c3)cc2)c1	99*	5	-1	10	10
O=C(CSc1nc2ccccc2c(=O)n1-c1ccccc1)N/N=C/C=C/c1ccccc1[N+](=O)[O-]	78*	2	10	13	5
CSc1ccccc1-c1n[nH]c(=S)o1	.	.	.	.	56*
Cc1ccc(OCC(=O)NNC(=O)C(=O)N2CCCC2)c(C)c1	-13	-1	-4	-5	-13
Cn1nc(-c2ccc(Cl)cc2)c2cc(C(=O)NCCCN3CCOCC3)sc21	79*	2	-1	12	-3
Cc1ccc(C(=O)/C=C/c2cc(Br)cc(Br)c2O)o1	94*	-1	4	3	66*
COc1cccc(S(=O)(=O)NCc2ccc(C(=O)Nc3ccc(Cl)cc3)cc2)c1	?	-1	2	3	5
N#CCOC(=O)/C=C/c1ccc2c(c1)OCO2	1	0	-1	-9	0
O=C(Nc1ccc(Cl)c(Cl)c1)Nc1ccccc1NS(=O)(=O)c1cccs1	99*	1	3	31	24
C=C(C)COc1ccc(-c2nc(N)ncc2Oc2ccc(OC)cc2)c(O)c1	24	6	3	-12	58*
CC1Cc2ccccc2N1C(=S)NC(=O)c1cccc(Br)c1 (stereo not given)	-10	1	1	-5	93*
CCOCCCNC(=O)/C(C#N)=C/c1ccc([N+](=O)[O-])o1	+	1	-3	2	4
O=C1C2=C(NC(=S)NC2c2ccc(Cl)cc2)NC(c2ccc(Cl)cc2)N1c1ccc(Cl)cc1 (stereo not given)	101*	4	5	-12	105*
CC(Oc1ccc(Br)cc1)c1nc2c3ccccc3nc(=S)n2[nH]1 (stereo not given)	15	1	4	99*	92*
SMILES	CSC inhib	PP5 primary	PP1 counter	Beta apoptosis	SKKanGAS inh
CCN(CC)CCn1c2ccccc2c2cnc(N)c(C#N)c21	-1	1	4	93*	18
O=C(O)CCCNc1cc(N2CCN(C(=O)c3ccco3)CC2)c2noc3c2c1C(=O)c1ccccc1-3	6	6	7	.	52*
CCC(C)Sc1cccc(-c2nc3ccc(C)cn3c2NCc2ccccc2)c1 (stereo not given)	125*	6	9	?	67*
N#Cc1ccc(-c2cn(-c3ccccc3)c3[n+]2CCCS3)cc1	-21	2	-1	-3	-18
CCC(CC)NC(=O)Cc1ccc(F)cc1	-13	-1	4	-1	-4
O=C(Nc1ccc(NC(=O)c2cccnc2)cc1)c1ccccc1	-9	-1	-5	0	-4
O=[N+]([O-])c1ccc(O)c2ncccc12	82*	4	14	97*	44
O=C(Nc1ccc(Cl)cc1)Nc1csc([N+](=O)[O-])c1	36	5	-1	80*	3
CN(C)C(=O)c1ccc(NC(=O)c2cccnc2)cc1	-3	0	-5	96*	-4
COc1ccc(-c2c([C@H]3[C@@H]4C=CCC[C@@]4(C)C(=O)N3Cc3ccccc3)ccc3ccccc23)cc1OC	-2	4	7	14	31
Cc1ccc(O)c(/C=N/NC(=O)Cc2ccc(Cl)cc2)c1	22	1	-1	.	97*
Oc1c(CN2CCCCC2)cc(Br)c2cccnc12	33	4	9	96*	58*
COc1cccc(CNC(=O)CCC2CCCN(c3cc(C)nc(N)n3)C2)c1 (stereo not given)	-11	2	-5	-3	5
COc1ccc(CNC(=O)C2CCN(C(=O)[C@@H]3Cc4ccccc4CN3)CC2)cc1	0	-1	-2	-1	13
O=[N+]([O-])c1ccc(O)c2cccnc12	1	1	-1	-1	-19
Cc1c(CCC(=O)NCCC(=O)O)c(=O)oc2cc3occ(-c4ccccc4)c3cc12	-8	-1	1	1	15
CCCCCCOC(=O)/C=C/c1c(C)[nH]c(=O)[nH]c1=O	34	3	-3	-13	86*
O=C(Cc1cccs1)N/N=C/C=C\c1ccco1	-1	1	-1	-3	7
CC(NC(=O)c1ccccc1F)C1CC1 (stereo not given)	7	1	-1	-3	2
COc1ccc2[nH]c(C(=O)Nc3ccc(F)cc3Br)cc2c1	6	3	-2	8	-6
CC(OC(=O)Cn1cc(C(F)(F)F)ccc1=O)C(=O)N(C)c1ccccc1 (stereo not given)	4	.	.	-2	.
CC(C)C(=O)NNc1ccccc1	-2	1	0	-1	-2
Cc1ccccc1OCCc1c(C)[nH]c(=S)[nH]c1=O	-2	-1	-4	6	7
COc1ccccc1-c1coc2cc(OC(=O)N3CCOCC3)ccc2c1=O	-7	0	0	-6	0
COc1cc2oc3cc(C#Cc4ccc(N)cc4)ccc3c(=O)c2cc1OC	4	-1	-1	68	58*
CC(=O)OC[C@]12CC[C@H]3[C@@](C)(CC[C@H]4C(C)(C)CCC[C@]34C)[C@@H]1C[C@@H](C1=CC(=O)O[C@@H]1OC(C)=O)O2	125*	.	.	92*	.
